From PubChem BioAssay (EPA / NIEHS) come the findings set out here.

Results filed as inconclusive are left out. Activity calls are given as the source filed them. Rule for the calls: active = hit-call score of the fitted dose curve at least 0.9, where 1 is the maximum; inconclusive = response in the unintended direction; inactive = score below 0.9.

Assay [1] has as its target rat Serotonin, 5-Hydroxytryptamine Receptor 1 (5HT1), Non-Selective Binding, Htr1a (gene 24473) (UniProt P19327). The experiment in a line: NVS_GPCR_r5HT1_NonSelective: NovaScreen (NVS) G Protein-Coupled Receptor Assay for rat Serotonin, 5-Hydroxytryptamine Receptor 1 (5HT1), Non-Selective Binding (AID 2283286). The method in brief: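 Binding of a radioligand to rat cortex membranes is read by filtration and scintillation counting after 1 h. Compounds were screened at 25 uM in duplicate. Actives were then titrated to a top of 50 uM. DMSO is the baseline.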

Assay [2] addresses mouse Cholecystokinin, CCK1 Receptor (CCKA), Cckar (gene 12425) (UniProt O08786). Description: NVS_GPCR_mCCKAPeripheral: NovaScreen (NVS) G Protein-Coupled Receptor Assay for mouse Cholecystokinin, CCK1 Receptor (CCKA) (AID 2283285). The method in brief: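 Chemicals were first screened in duplicate at 25 uM, with those meeting threshold (e.g., 30% inhibition) retested in singleton concentration series to 50 uM maximum. Binding of radioligand to mouse pancreatic membranes was read after 2 h by filtration and scintillation counting.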

In assay [3] the test system is rabbit Platelet Activating Factor Receptor (PAF), gene 100354046. Description: NVS_GPCR_rabPAF: NovaScreen (NVS) G Protein-Coupled Receptor Assay for rabbit Platelet Activating Factor Receptor (PAF) (AID 2283287). The method in brief:
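Rabbit platelet membrane preparation; radioligand displacement read by filter-based scintillation counting 1 h after dosing, loss of signal versus DMSO. Primary screen in duplicate at 25 uM, actives followed up in concentration series.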

In assay [4] the test system is guinea pig Atrionatriuretic Peptide Receptor A (ANPA), gene 100135578. Description: NVS_GPCR_gANPA: NovaScreen (NVS) G Protein-Coupled Receptor Assay for guinea pig Atrionatriuretic Peptide Receptor A (ANPA) (AID 2283291). The method in brief:
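Displacement of specific radioligand from guinea pig cerebellum membranes was read by scintillation after 1 h. A duplicate single-point screen at 25 uM was followed by a concentration series up to 50 uM, analysed relative to DMSO.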

The target of assay [5] is rat Adrenergic, Alpha 1, Non-selective Receptor (Adra1), Adra1a (gene 29412) (UniProt P43140). The experiment in a line: NVS_GPCR_rAdra1_NonSelective: NovaScreen (NVS) G Protein-Coupled Receptor Assay for rat Adrenergic, Alpha 1, Non-selective Receptor (Adra1) (AID 2283289). The method in brief: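 Chemicals first screened in duplicate at 25 uM, then actives tested in concentration series up to 50 uM. Binding measured as displacement of radioligand from rat forebrain membrane receptors, 1 h, filtration with scintillation readout; DMSO baseline.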

The target in assay [6] is human Vasopressin 1A Receptor (V1A), AVPR1A (gene 552) (UniProt P37288). The experiment in a line: NVS_GPCR_hV1A: NovaScreen (NVS) G Protein-Coupled Receptor Assay for human Vasopressin 1A Receptor (V1A) (AID 2283284). The method in brief: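 Single-concentration duplicate screen at 25 uM, with concentration-response follow-up (top 50 uM) for actives. The assay measured displacement of a radioligand from human platelet-derived receptor after 1.5 h, detected by filtration and scintillation counting.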

Assay [7] addresses rat Adrenergic Receptor, Alpha 2 (Adra2), Non-selective Binding, Adra2a (gene 25083) (UniProt P22909). The experiment in a line: NVS_GPCR_rAdra2_NonSelective: NovaScreen (NVS) G Protein-Coupled Receptor Assay for rat Adrenergic Receptor, Alpha 2 (Adra2), Non-selective Binding (AID 2283299). The method in brief:
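Filter-based scintillation counting of radioligand binding to rat cortical membrane receptors, measured 1.25 hours post-dosing; loss of signal versus DMSO indicates displacement. Initial single-concentration duplicate at 25 uM, then concentration series.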

The target in assay [8] is rat Corticotropin Releasing Factor Receptor (CRF), Crhr1 (gene 58959) (UniProt P35353). The experiment in a line: NVS_GPCR_rCRF: NovaScreen (NVS) G Protein-Coupled Receptor Assay for rat Corticotropin Releasing Factor Receptor (CRF) (AID 2283300). The method in brief:
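Single-concentration (25 uM, duplicate) radioligand binding on rat cortical membrane preparations, counted by scintillation after 2 h. Activity scored as signal loss relative to DMSO negative control.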

In assay [9] the target is rat Gamma-Aminobutyric Acid Type B Receptor (GABBR), Gabbr1 (gene 81657) (UniProt Q9Z0U4). Description: NVS_GPCR_rGABBR: NovaScreen (NVS) G Protein-Coupled Receptor Assay for rat Gamma-Aminobutyric Acid Type B Receptor (GABBR) (AID 2283301). The method in brief: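 Rat cortical membrane preparation, competitive radioligand binding for 1 h with filtration and scintillation readout. Actives from duplicate single-point 25 uM screening proceeded to concentration series with 50 uM top concentration.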

Assay [10] concerns the target human Opioid Receptor Mu (Opiate Mu), OPRM1 (gene 4988) (UniProt P35372). The experiment in a line: NVS_GPCR_hOpiate_mu: NovaScreen (NVS) G Protein-Coupled Receptor Assay for human Opioid Receptor Mu (Opiate Mu) (AID 2283290).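 Note: hits lower bound tracer signal versus DMSO meaning displacement of the ligand.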 The method in brief:
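Cell-free radioligand binding to membranes from CHO cells expressing the receptor; bound tracer measured by filter-based scintillation counting 2.5 hours after dosing. Loss of signal versus DMSO baseline reflects displacement; primary screen at 25 uM in duplicate, actives followed up in concentration series.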

Assay [11] has as its target guinea pig Bradykinin Receptor B2 (BK2), BDKRB2 (gene 100135486) (UniProt O70526). Description: NVS_GPCR_gBK2: NovaScreen (NVS) G Protein-Coupled Receptor Assay for guinea pig Bradykinin Receptor B2 (BK2) (AID 2283292). The method in brief: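 Guinea pig ileum membrane preparation incubated 1 h with radioligand and test chemical; bound counts measured after filtration. Primary duplicate screening at 25 uM, then singleton concentration series with a 50 uM top dose; DMSO as baseline.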

For assay [12], the target named is mouse Cholecystokinin, CCK2 Receptor (CCKB), Cckbr (gene 12426) (UniProt P56481). Description: NVS_GPCR_mCKKBCentral: NovaScreen (NVS) G Protein-Coupled Receptor Assay for mouse Cholecystokinin, CCK2 Receptor (CCKB) (AID 2283293). The method in brief: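 Mouse forebrain membrane preparation incubated 2 h with chemical and radioligand; bound radioactivity counted after filtration. Single-concentration duplicate screen at 25 uM, then concentration series to 50 uM max for hits, DMSO as baseline.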

The target in assay [13] is rat Adrenergic, Alpha 1A Receptor (Adra1A), Adra1a (gene 29412) (UniProt P43140). Description: NVS_GPCR_rAdra1A: NovaScreen (NVS) G Protein-Coupled Receptor Assay for rat Adrenergic, Alpha 1A Receptor (Adra1A) (AID 2283296). The method in brief:
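Filter radiodetection after 1 h competitive binding on CEC-pretreated rat cortical membranes. Duplicate single-point screening at 25 uM; active chemicals retested across concentration series.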

The test system of assay [14] is rat Adrenergic, Alpha 1B Receptor (Adra1B), gene 24173. Description: NVS_GPCR_rAdra1B: NovaScreen (NVS) G Protein-Coupled Receptor Assay for rat Adrenergic, Alpha 1B Receptor (Adra1B) (AID 2283297). The method in brief:
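Filter-binding radioligand competition on membranes from rat liver, read after 1 h by scintillation counting. Single-concentration duplicate screen at 25 uM, followed by concentration-response on actives, normalised to DMSO.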

The target of the next assay is Adra2b (gene 24174) (UniProt P19328). The experiment in a line: NVS_GPCR_rmAdra2B: NovaScreen (NVS) G Protein-Coupled Receptor Assay for hybird cells Adrenergic, Alpha 2B Receptor (Adra2B) (AID 2283306). The method in brief:
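Compounds screened first at 25 uM in duplicate, with actives followed up in concentration-response; specific radioligand displacement from hybrid neuroglioma/blastoma cell membrane preparations measured by filter scintillation counting after 1 h, normalized to DMSO.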

In assay [15] the target is rat Serotonin, 5-Hydroxytryptamine Receptor (5HT), Non-Selective Binding, Htr1a (gene 24473) (UniProt P19327). Description: NVS_GPCR_r5HT_NonSelective: NovaScreen (NVS) G Protein-Coupled Receptor Assay for rat Serotonin, 5-Hydroxytryptamine Receptor (5HT), Non-Selective Binding (AID 2283295). The method in brief:
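Rat cortex membrane preparation incubated 1 h with radioligand and test chemical; bound radioactivity counted after filtration. Screening began in duplicate at 25 uM with concentration-series follow-up; fitting relative to DMSO.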

Assay [16] concerns the target guinea pig Serotonin, 5-Hydroxytryptamine Receptor 4 (5HT4), HTR4 (gene 100135548) (UniProt O70528). The experiment in a line: NVS_GPCR_g5HT4: NovaScreen (NVS) G Protein-Coupled Receptor Assay for guinea pig Serotonin, 5-Hydroxytryptamine Receptor 4 (5HT4) (AID 2283294). The method in brief:
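Compounds first screened in duplicate at 25 uM, actives followed up in concentration series. Binding measured as displacement of specific radioligand from guinea pig striatal membranes, 1 h, filter-based scintillation read-out versus DMSO baseline.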

Assay [17] has as its target rat Adrenergic Receptor, Beta (Adrb), Non-selective Binding, Adrb1 (gene 24925) (UniProt P18090). The experiment in a line: NVS_GPCR_rAdrb_NonSelective: NovaScreen (NVS) G Protein-Coupled Receptor Assay for rat Adrenergic Receptor, Beta (Adrb), Non-selective Binding (AID 2283298). The method in brief: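 Rat cortical membranes incubated 1 h with beta-adrenergic radioligand and test chemical; bound ligand measured by filtration and scintillation counting. Screen at 25 uM duplicate, then concentration series with 50 uM maximum; loss of signal versus DMSO.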

Assay [18] deals with Metabotropic glutamate receptor 1 (Rattus norvegicus) (UniProt P23385). Description: NVS_GPCR_rmMGluR1: NovaScreen (NVS) G Protein-Coupled Receptor Assay for rat Glutamate Metabotropic Receptor 1 (MGluR1) (AID 2283305). The method in brief:
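Binding to native receptor from rat cerebellum extract, measured as displacement of a radioligand (scintillation counting, filter separation) after 1 hour. Compounds tested at 25 uM in duplicate, then titrated to a 50 uM maximum.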

Sequence of human Opioid Receptor Mu (Opiate Mu), OPRM1 (gene 4988) (P35372 whole entry, looked up): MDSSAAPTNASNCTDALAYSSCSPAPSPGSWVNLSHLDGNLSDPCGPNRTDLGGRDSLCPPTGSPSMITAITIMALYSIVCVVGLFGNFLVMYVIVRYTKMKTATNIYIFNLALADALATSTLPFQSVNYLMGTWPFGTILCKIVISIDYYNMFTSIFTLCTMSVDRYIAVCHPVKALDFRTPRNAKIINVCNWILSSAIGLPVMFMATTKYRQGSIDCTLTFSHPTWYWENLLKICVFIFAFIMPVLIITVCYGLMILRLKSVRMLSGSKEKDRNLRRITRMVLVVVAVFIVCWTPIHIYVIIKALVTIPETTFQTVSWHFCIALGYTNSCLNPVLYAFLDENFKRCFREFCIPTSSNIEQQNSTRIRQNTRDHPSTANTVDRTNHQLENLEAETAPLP
Sequence of mouse Cholecystokinin, CCK1 Receptor (CCKA), Cckar (gene 12425) (O08786 whole entry, looked up): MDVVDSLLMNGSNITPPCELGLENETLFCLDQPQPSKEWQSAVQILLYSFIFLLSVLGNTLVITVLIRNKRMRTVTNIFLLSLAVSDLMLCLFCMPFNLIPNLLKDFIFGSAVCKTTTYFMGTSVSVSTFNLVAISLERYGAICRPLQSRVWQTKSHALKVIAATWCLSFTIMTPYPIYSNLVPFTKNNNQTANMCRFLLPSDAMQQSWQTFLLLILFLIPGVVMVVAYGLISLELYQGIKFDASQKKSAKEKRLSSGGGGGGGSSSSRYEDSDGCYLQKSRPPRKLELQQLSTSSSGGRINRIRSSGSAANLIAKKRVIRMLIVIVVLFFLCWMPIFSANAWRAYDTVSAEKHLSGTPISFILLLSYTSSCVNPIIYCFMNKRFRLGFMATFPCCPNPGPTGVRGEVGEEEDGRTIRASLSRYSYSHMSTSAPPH
Sequence of rat Adrenergic Receptor, Alpha 2 (Adra2), Non-selective Binding, Adra2a (gene 25083) (P22909 whole entry, looked up): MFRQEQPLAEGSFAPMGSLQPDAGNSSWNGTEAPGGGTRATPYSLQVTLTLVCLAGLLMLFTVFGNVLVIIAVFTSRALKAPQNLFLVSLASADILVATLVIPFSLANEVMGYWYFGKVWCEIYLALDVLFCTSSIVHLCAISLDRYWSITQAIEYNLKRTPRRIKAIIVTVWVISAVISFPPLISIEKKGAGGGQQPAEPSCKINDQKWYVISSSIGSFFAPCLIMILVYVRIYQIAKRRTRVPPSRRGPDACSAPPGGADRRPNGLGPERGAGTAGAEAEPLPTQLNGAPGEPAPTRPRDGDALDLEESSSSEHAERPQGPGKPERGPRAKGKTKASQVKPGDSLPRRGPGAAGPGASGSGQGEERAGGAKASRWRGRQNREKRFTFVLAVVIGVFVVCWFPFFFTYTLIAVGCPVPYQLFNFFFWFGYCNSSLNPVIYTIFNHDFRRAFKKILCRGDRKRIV
Sequence of mouse Cholecystokinin, CCK2 Receptor (CCKB), Cckbr (gene 12426) (P56481 whole entry, looked up): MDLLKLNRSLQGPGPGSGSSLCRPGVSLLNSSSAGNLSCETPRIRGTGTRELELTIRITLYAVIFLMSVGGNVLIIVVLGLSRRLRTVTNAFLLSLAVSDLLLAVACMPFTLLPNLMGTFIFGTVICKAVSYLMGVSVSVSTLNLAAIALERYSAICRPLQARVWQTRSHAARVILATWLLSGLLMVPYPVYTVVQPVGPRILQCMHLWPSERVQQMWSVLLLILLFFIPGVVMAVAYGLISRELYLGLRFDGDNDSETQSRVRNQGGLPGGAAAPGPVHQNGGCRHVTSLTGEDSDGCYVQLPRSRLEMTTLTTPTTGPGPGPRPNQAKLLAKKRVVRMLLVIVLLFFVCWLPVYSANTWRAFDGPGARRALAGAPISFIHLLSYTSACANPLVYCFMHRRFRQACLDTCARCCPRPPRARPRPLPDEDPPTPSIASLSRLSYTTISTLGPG
Sequence of rat Corticotropin Releasing Factor Receptor (CRF), Crhr1 (gene 58959) (P35353 whole entry, looked up): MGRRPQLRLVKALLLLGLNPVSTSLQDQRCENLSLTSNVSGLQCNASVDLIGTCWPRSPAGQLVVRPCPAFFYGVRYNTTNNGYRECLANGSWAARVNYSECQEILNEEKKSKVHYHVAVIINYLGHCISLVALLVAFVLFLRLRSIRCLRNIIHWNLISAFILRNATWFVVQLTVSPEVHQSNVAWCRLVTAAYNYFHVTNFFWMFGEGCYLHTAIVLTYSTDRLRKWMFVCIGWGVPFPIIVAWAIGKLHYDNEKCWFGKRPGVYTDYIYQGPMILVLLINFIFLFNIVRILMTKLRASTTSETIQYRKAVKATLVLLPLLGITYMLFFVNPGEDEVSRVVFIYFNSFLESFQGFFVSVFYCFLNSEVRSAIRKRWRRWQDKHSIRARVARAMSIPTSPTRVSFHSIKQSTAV
Sequence of human Vasopressin 1A Receptor (V1A), AVPR1A (gene 552) (P37288 whole entry, looked up): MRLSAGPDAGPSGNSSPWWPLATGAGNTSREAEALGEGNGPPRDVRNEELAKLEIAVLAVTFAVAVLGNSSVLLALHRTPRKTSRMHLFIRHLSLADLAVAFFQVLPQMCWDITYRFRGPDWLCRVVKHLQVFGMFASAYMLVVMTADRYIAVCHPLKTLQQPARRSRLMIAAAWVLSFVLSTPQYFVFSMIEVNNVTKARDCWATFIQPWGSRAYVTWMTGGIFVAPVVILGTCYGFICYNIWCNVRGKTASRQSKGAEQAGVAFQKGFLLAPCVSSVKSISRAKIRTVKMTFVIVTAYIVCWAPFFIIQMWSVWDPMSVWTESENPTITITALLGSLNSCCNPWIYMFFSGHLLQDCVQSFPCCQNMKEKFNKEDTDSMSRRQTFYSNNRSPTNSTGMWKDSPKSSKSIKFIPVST
Sequence of rat Adrenergic, Alpha 1, Non-selective Receptor (Adra1), Adra1a (gene 29412) (P43140 whole entry, looked up): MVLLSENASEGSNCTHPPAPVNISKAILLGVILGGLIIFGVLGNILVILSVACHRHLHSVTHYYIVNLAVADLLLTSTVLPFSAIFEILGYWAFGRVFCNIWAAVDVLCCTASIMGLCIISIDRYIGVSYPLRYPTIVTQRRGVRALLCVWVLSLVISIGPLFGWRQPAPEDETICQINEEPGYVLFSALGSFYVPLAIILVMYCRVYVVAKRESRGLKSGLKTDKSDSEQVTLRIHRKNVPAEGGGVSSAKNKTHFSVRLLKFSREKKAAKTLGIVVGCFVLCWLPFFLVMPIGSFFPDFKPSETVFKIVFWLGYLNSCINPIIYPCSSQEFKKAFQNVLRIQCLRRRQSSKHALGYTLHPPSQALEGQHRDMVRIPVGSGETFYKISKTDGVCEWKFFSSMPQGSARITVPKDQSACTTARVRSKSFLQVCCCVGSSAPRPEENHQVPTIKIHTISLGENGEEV
Sequence of Adra2b (gene 24174) (P19328 whole entry, looked up): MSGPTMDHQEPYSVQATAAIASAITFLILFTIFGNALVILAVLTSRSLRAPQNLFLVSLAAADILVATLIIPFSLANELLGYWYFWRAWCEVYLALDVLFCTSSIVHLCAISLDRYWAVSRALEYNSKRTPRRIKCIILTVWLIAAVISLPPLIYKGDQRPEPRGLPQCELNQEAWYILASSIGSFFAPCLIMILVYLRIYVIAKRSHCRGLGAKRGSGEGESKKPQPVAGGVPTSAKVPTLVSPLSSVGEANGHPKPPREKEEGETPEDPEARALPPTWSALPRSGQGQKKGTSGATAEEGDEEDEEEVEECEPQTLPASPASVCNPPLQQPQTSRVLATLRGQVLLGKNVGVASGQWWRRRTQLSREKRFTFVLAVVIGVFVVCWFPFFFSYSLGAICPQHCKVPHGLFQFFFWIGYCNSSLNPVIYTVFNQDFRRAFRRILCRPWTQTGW
Sequence of Metabotropic glutamate receptor 1 (Rattus norvegicus) (P23385 whole entry, looked up): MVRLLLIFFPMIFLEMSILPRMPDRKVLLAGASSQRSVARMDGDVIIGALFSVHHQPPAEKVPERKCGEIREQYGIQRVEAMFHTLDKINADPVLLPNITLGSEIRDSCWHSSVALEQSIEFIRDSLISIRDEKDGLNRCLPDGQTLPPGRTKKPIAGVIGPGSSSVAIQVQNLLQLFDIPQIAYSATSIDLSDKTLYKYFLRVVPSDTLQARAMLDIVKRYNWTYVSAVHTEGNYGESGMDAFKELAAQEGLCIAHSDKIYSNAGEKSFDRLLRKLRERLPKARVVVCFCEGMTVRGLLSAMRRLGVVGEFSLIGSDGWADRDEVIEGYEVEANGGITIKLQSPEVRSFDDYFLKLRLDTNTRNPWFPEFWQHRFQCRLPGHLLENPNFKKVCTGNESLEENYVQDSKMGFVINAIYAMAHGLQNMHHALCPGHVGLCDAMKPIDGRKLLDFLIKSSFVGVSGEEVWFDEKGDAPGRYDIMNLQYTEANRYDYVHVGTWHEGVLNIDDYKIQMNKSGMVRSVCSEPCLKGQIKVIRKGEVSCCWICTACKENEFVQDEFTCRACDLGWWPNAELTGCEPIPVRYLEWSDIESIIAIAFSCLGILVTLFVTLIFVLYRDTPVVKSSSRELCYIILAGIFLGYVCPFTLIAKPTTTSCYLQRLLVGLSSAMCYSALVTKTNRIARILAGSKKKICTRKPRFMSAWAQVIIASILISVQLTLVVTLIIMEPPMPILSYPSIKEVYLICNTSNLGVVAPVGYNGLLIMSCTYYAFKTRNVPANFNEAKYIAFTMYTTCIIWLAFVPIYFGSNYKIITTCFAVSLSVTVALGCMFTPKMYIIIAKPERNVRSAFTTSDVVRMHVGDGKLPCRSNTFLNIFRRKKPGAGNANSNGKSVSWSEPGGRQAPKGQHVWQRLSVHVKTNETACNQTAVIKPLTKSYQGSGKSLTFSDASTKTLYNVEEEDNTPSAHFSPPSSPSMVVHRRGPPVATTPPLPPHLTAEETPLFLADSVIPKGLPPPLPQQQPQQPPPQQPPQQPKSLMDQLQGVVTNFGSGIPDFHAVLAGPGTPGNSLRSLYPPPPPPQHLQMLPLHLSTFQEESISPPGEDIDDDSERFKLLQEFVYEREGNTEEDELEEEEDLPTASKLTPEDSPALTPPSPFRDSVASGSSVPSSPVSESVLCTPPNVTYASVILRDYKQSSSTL
Sequence of rat Adrenergic, Alpha 1A Receptor (Adra1A), Adra1a (gene 29412) (P43140 whole entry, looked up): as the sequence (P43140 whole entry, looked up) above

Consider `CCOP(=O)(OCC)Oc1cc(C)nc(C(C)C)n1`, for which the compound was classed as inactive in assay [1].

Take `C#CCC1=C(C)C(OC(=O)C2C(C=C(C)C)C2(C)C)CC1=O` (stereo not given): the call in assay [2] and in assay [4] was inactive. In [3], the half-maximal activity concentration (AC50) is 10.9 µM (active).

Turning to `Nc1nc(N)nc(NC2CC2)n1`, the compound was classed as inactive in assay [5].

For `CCOP(=S)(OCC)Oc1ccc2c(C)c(Cl)c(=O)oc2c1`, the compound was classed as inactive in [4].

As for `CCC(=NOC/C=C/Cl)C1=C(O)CC(C2CCOCC2)CC1=O` (stereo not given), in [6], the call was inactive.

For the compound `CCOP(=S)(OCC)OC(Cl)C(Cl)(Cl)Cl` (stereo not given), in assay [5], the result was inactive.

Take `CCOP(=S)(Oc1cnc(C(C)(C)C)nc1)OC(C)C` (stereo not given): in assay [3], the AC50 was 11.5 µM (active). In addition, the call in assay [7] was inactive.

For `Nc1c(Cl)cc([N+](=O)[O-])cc1Cl`, in assay [8], the result was inactive.

For `Cc1cc(C2CC2)nc(Nc2ccccc2)n1`, the compound was called inactive in [8] and in [9].

For the compound `S=C1NCCN1`, the call in assay [10], in assay [11] and in [7] was inactive.

Consider `CCCCSP(=O)(SCCCC)SCCCC`, for which, in [12], the compound was classed as inactive.

For `C[Si](Cn1cncn1)(c1ccc(F)cc1)c1ccc(F)cc1`, the AC50 was 25 µM (active) in assay [2]; 6.38 µM (active) in [3]; 9.11 µM (active) in assay [10]; 16.9 µM (active) in assay [13]; 19.1 µM (active) in [14]; 25 µM (active) with Adra2b (gene 24174).

With `CNC(=O)ON=C(C)SC`, the compound was called inactive in assay [3].

As for `CCOC(=O)COc1cc(-c2nn(C)c(OC(F)F)c2Cl)c(F)cc1Cl`, the call in [15] was inactive.

Consider `CC[C@H](C)[C@H]1O[C@]2(C=C[C@@H]1C)C[C@@H]1C[C@@H](C/C=C(\C)[C@@H](O[C@H]3C[C@H](OC)[C@@H](O[C@H]4C[C@H](OC)[C@@H](NC)[C@H](C)O4)[C@H](C)O3)[C@@H](C)/C=C/C=C3\CO[C@@H]4[C@H](O)C(C)=C[C@@H](C(=O)O1)[C@]34O)O2`, for which the compound was called inactive in assay [6] and in assay [17]. For the same compound, the AC50 was 10.4 µM (active) in [2]; 15 µM (active) in [10]; 15.4 µM (active) in assay [12]; 21.4 µM (active) in [16]; 33.1 µM (active) in assay [14]; 11.5 µM (active) in assay [7]. In addition, the concentration at half-maximal activity (AC50) in assay [18] was 12.7 µM (active); with Adra2b (gene 24174) it was 34.8 µM (active).
